Hit rate of the full screen: of about 290,000 compounds, about 3,000 (1%) were called active. The sample as a whole holds a higher share of actives than the screen did. Unmarked numbers belong to inactive results. Rule as the data show it: active = inhibition mostly above about 36% (no sharp cut-off); inactive = mostly below about 34%.

This assay in a line: NOD1 signaling inhibitors, primary screen, cell-based, luminescence, uHTS (AID 1578).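 Also: HEK-293T reporter cells stimulated with the NOD1 agonist gamma-tri-DAP.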 To be noted: NOD1-driven NF-kB luciferase reporter cells, at 4 µM, hits give high values. (A reporter such as luciferase makes a cellular process visible.)
On to `COC(=O)CN1C(=S)N(Cc2ccccc2)C(=O)C1CC(=O)Nc1ccc(Br)cc1` (stereo not drawn), for which the inhibition is 28.8%.
Take `CCOc1ccc(/C=N/N2C(=O)C(CC(=O)Nc3ccc(F)cc3F)SC2=NC)cc1OC` (stereo not drawn): the inhibition was -23%.
The value for `CN1CCN(NC(=O)C23CC4CC(CC(C4)C2)C3)CC1` was -2.4%; that for `COC(=O)c1c(NC(C)=O)sc(C(=O)N2CCOCC2)c1C` was -4.7%; that for `CCOC1(OCC)N=C(N)C2(C#N)C(c3ccc(NC(C)=O)cc3)C12C#N` (stereo not drawn) was -12.4%.
The value for `CC(C)=CC(=O)Nc1c(C)cc(C)cc1Cl` was -18%; that for `COc1ccc(C(=O)C2CCCN(Cc3cc(Cl)ccc3O)C2)c(OC)c1` (stereo not drawn) was -3.1%; that for `CCN(C(=O)COC(=O)/C=C/c1cccc(Br)c1)C1CCS(=O)(=O)C1` (stereo not drawn) was -18.9%.
The value for `O=C1/C(=C/c2ccc([N+](=O)[O-])cc2)C=C(c2ccccc2)N1c1ccc(O)cc1` was 28.6%; that for `CC(=O)c1ccc(Oc2ccc(C(=O)c3ccc(C)c(C)c3)cc2[N+](=O)[O-])cc1` was 69.6% (active).
Consider `C=C1C(=O)C=C[C@]2(C)C[C@@H]3OC(=O)[C@](C)(O)[C@H]3C[C@@H]12`, for which the inhibition was 33.2% (active).
For `Oc1ccc(-c2cn3ccccc3n2)cc1` the value was -2%; for `N#Cc1c(N)nc(SCc2ccncc2)c(C#N)c1-c1cccs1`, 61.6%; for `CCOC(=O)c1c(NC(=O)CC)sc2c1CCN(Cc1ccccc1)C2`, -21.7%.
The value for `COC(=O)Cc1ccc(NC(=O)c2ccc(C)c(C)c2)cc1` was -39.1%.
For `CCOC(=O)N/N=C/c1cn(CCCOc2ccc(C)cc2)c2ccccc12` the value was 31.1%; for `CCOc1ccc(-c2c(=O)n(OCC)c3ccccc3[n+]2[O-])cc1`, 3.2%.
As for `O=S(=O)(Nc1nc2ccccc2[nH]1)c1ccc2ccccc2c1`, the inhibition was 56.9%.
For `CN(C)CCNc1ncnc2ccccc12` the value was -20.6%; for `COc1cc(OC)cc(C(=O)NNC(=S)NC2CC2)c1`, -35.8%.
For `CCC(Oc1ccccc1OC)C(=O)N1CC(=O)Nc2ccccc21` (stereo not drawn) the value was 29%; for `Cc1ccc(C(=O)Nc2cccc(C(=O)O)c2)cc1`, 73.3% (active); for `Fc1ccc(N=c2ssnc2Cl)c(F)c1`, -14.2%.
For `Cn1c(N)c(C(=O)COC(=O)c2ccc(Cl)c(S(=O)(=O)N3CCCC3)c2)c(=O)n(C)c1=O` the value was 14.5%; for `C=C(C)[C@@H]1CCC2(C(=O)O)CC[C@]3(C)[C@H](CC[C@@H]4[C@@]5(C)CCC(=O)C(C)(C)[C@@H]5CC[C@]43C)[C@@H]12` (stereo partly drawn), 48.4%.
For `COc1ccc(Cl)cc1N/C(N)=N/c1nc(CSc2ccc(C)cc2)cc(=O)[nH]1`, the inhibition is -6%.
For `COc1ccc(C(=O)CSc2cc(C)nc(SCC(=O)c3ccc(C)cc3)n2)cc1` the value was 63.1% (active).
Take `Cc1ccc2nnnc(-c3ccccc3)c2c1`: the inhibition is -32.7%.
For `Cc1ccc(C(=O)Nc2ccc(S(=O)(=O)Nc3cnc4ccccc4n3)cc2)cc1` the value was -14.5%.
The value for `NC(=O)/C(=C/c1cccnc1)NC(=O)c1ccccc1` was 4.1%.
The value for `c1ccc(Cc2nnc(Sc3ccccc3)c3ccccc23)cc1` was 40.8%; that for `Cn1c(=O)c2nc(Cl)c(-c3ccccc3)nc2n(C)c1=O` was -30.8%; that for `C/C(=N\OCc1cccc(C(=O)O)c1)c1ccc(Cl)cc1` was 47.4% (active).
For the molecule `COc1ccc(C(=O)N/C(=C\c2ccccc2)C(=O)Nc2ccc(C(=O)O)cc2)cc1`, the inhibition was 0.4%.
With `CC1(C)CC(=O)C(C2=NC(C)(C)Cc3ccccc32)=C(O)C1`, the inhibition is -9.1%.
Turning to `O=C(N/N=C/c1ccc(N2CCOCC2)cc1)c1ccccn1`, the inhibition is 0%.
Turning to `O=C(NCCCCCCNC(=O)OC1CCS(=O)(=O)C1)OC1CCS(=O)(=O)C1` (stereo not drawn), the inhibition was 9.3%.
On to `O=C(NC(=O)c1cccc(Cl)c1)OC[C@@H]1CCCN2CCCCC12` (stereo partly drawn), for which the inhibition was 14.2%.
For `O=C(Cc1sc(-c2ccccc2Cl)nc1-c1ccccc1)Nc1ccccc1` the value was -49.4%; for `O=C(O)c1ccc2c(=O)n3c(nc2c1)/C(=C/c1ccc(F)cc1)CC3`, 33.3% (active); for `O=C(CSc1nccc(=O)[nH]1)NC1CCCC1`, -1.9%.
For the molecule `C[C@@H]1CC=C[C@H]2[C@H]1C(=O)N(Cc1ccccc1)[C@H]2c1ccc(-c2ccoc2)cc1F`, the inhibition was -2.6%.
For `CCc1cc(-c2[nH]ncc2-c2ccc3c(c2)OCO3)c(O)cc1O` the value was 97.7% (active); for `Cc1ccc(CN2CCN(CCCn3cccn3)CC2CCO)cc1` (stereo not drawn), -31%; for `Cc1cccc2c(=O)cc(C(F)(F)F)[nH]c12`, 1.3%.
For `CCOC(=O)N1CCN(C(=O)c2cc3cc(OC)c(OC)cc3[nH]2)CC1` the value was -3.4%; for `CCOc1ccc(-c2nc(N)ncc2-c2ccc(Cl)cc2)c(O)c1`, 34.1% (active); for `CCOc1ccc2nc(SCC(=O)NC(=O)C(C)C)sc2c1`, -13.9%.
Turning to `COC(=O)C1CC(c2ccc(Cl)cc2)=NO1` (stereo not drawn), the inhibition was -38.4%.
Take `COc1cc2c(cc1OC)C(c1ccc(-c3ccc(Cl)cc3Cl)o1)=NCC2`: the inhibition was 58.8%.
For `COc1ccc(COc2cc(-c3cccc(OC)c3)nc3ccc(NC(=O)c4cccnc4)cc23)cc1` the value was 78.1% (active).
For `Cc1nc(NCc2ccc3c(c2)OCO3)c2oc3ccccc3c2n1` the value was 15.2%; for `Cc1ccc2sc(NNC(=O)c3cc(-c4cccs4)nc4ccccc34)nc2c1C`, -36.7%; for `Cc1csc(NC(=O)c2ccc(=O)[nH]c2)n1`, -4.6%.
For `Cc1cc(S(=O)(=O)NCCc2ccccc2)c(C)s1` the value was 15.9%.
As to `Cc1ccc2c(Cl)cc(Cl)c(OCC(=O)NCc3ccco3)c2n1`, the inhibition is 101% (active).
On to `COc1ccc(C(NC(C)=O)c2cc(Cl)c3cccnc3c2O)cc1` (stereo not drawn), for which the inhibition was -6.4%.
For the molecule `COc1ccc(C(=O)NCc2nnc(SCC(=O)N3CCCCC3)o2)cc1`, the inhibition was -32.2%.
For `O=C(Nc1cc(S(=O)(=O)N2CCOCC2)ccc1N1CCOCC1)C1CCCO1` (stereo not drawn) the value was -32.9%; for `COc1cccc(-c2cc(C(F)(F)F)nc(-n3cncn3)n2)c1`, 97.6% (active).
The value for `Cc1c(O)nc(SCC(=O)Nc2nccs2)n(-c2ccccc2F)c1=O` was -42.1%; that for `O=C(CN1C(=O)c2ccccc2C1=O)Nc1cc([N+](=O)[O-])ccc1O` was -38.7%.
The value for `CC1=CN2C(=N)/C(=C/c3ccc(C)o3)C(=O)N=C2S1` was -39.8%.

Broadly, the inhibition is the change of the read-out against control, counted positive when it falls.

The values above are taken from PubChem BioAssay AID1578 (Sanford-Burnham Center for Chemical Genomics, 2009).
